Among all 5,500 compounds or so, about 2,000 (36%) were called active. Inconclusive results (about 18%) are left out. Cut-off read from the data, not from the text of the source: active = normalized growth mostly below about 0.91 (no sharp cut-off); inconclusive = no clear call, values can overlap the other calls; inactive = mostly above about 0.92. Some of the results follow.
Experiment: chemical genetic growth profiling, strain panel (AID 1159580);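 note: tested at 20 µM; growth read once vehicle control cultures reached saturation at 30 °C; 1 = growth at the plate median or of vehicle wells; lower values mean less growth of the strain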
Settings: growth OD

Measured: normalized growth

CC1C[C@H]2CC(=O)[C@H]3CCCN4CCC[C@H]2[C@]34C1 (stereo partly specified)
inactive: S. cerevisiae deletion strains, locus YAL021C, strain ccr4, active compounds read low 1.01 | S. cerevisiae deletion strains, locus YAL026C, strain drs2, active compounds read low 1.01 | S. cerevisiae deletion strains, locus YAL030W, strain snc1, active compounds read low 1 | S. cerevisiae deletion strains, locus YBL061C, strain skt5, active compounds read low 1.01 | S. cerevisiae deletion strains, locus YBR009C, strain hhf1, active compounds read low 1 | S. cerevisiae deletion strains, locus YBR021W, strain FUR4, active compounds read low 0.996 | S. cerevisiae deletion strains, locus YBR023C, strain chs3, active compounds read low 1.02 | S. cerevisiae deletion strains, locus YBR171W, strain sec66, active compounds read low 0.996 | S. cerevisiae deletion strains, locus YBR229C, strain ROT2, active compounds read low 1 | S. cerevisiae deletion strains, locus YBR231C, strain swc5, active compounds read low 0.993 | S. cerevisiae deletion strains, locus YBR279W, strain paf1, active compounds read low 1.02 | S. cerevisiae deletion strains, locus YCL011C, strain gbp2, active compounds read low 1.02 | S. cerevisiae deletion strains, locus YCL016C, strain dcc1, active compounds read low 1.02 | S. cerevisiae deletion strains, locus YCL029C, strain bik1, active compounds read low 1.02 | S. cerevisiae deletion strains, locus YCL061C, strain MRC1, active compounds read low 1.01 | S. cerevisiae deletion strains, locus YCL069W, strain vba3, active compounds read low 1.01 | S. cerevisiae deletion strains, locus YCR088W, strain abp1, active compounds read low 1.01 | S. cerevisiae deletion strains, locus YDL005C, strain med2, active compounds read low 1.01 | S. cerevisiae deletion strains, locus YDL035C, strain GPR1, active compounds read low 1.03 | S. cerevisiae deletion strains, locus YDL040C, strain nat1, active compounds read low 1.01 | S. cerevisiae deletion strains, locus YDL074C, strain BRE1, active compounds read low 1.03 | S. cerevisiae deletion strains, locus YDL101C, strain DUN1, active compounds read low 1.02 | S. cerevisiae deletion strains, locus YDL134C, strain PPH21, active compounds read low 1.01 | S. cerevisiae deletion strains, locus YDL185W, strain tfp1, active compounds read low 1.02 | S. cerevisiae deletion strains, locus YDL192W, strain arf1, active compounds read low 1.02 | S. cerevisiae deletion strains, locus YDR001C, strain nth1, active compounds read low 1.01 | S. cerevisiae deletion strains, locus YDR069C, strain doa4, active compounds read low 1.02 | S. cerevisiae deletion strains, locus YDR101C, strain arx1, active compounds read low 1.03 | S. cerevisiae deletion strains, locus YDR137W, strain rgp1, active compounds read low 1.03 | S. cerevisiae deletion strains, locus YDR150W, strain NUM1, active compounds read low 1 | S. cerevisiae deletion strains, locus YDR159W, strain sac3, active compounds read low 1 | S. cerevisiae deletion strains, locus YDR162C, strain NBP2, active compounds read low 1.03 | S. cerevisiae deletion strains, locus YDR195W, strain ref2 0.993 | S. cerevisiae deletion strains, locus YDR297W, strain sur2, active compounds read low 1 | S. cerevisiae deletion strains, locus YDR318W, strain mcm21, active compounds read low 1.02 | S. cerevisiae deletion strains, locus YDR334W, strain swr1, active compounds read low 1 | S. cerevisiae deletion strains, locus YDR335W, strain msn5, active compounds read low 1.01 | S. cerevisiae deletion strains, locus YDR388W, active compounds read low 1.01 | S. cerevisiae deletion strains, locus YDR392W, strain spt3, active compounds read low 0.954 | S. cerevisiae deletion strains, locus YDR502C, strain sam2, active compounds read low 1.01 | S. cerevisiae deletion strains, locus YEL003W, strain gim4, active compounds read low 1.01 | S. cerevisiae deletion strains, locus YEL037C, strain rad23, active compounds read low 1.01 | S. cerevisiae deletion strains, locus YEL061C, strain CIN8 (second series), active compounds read low 1.01 | S. cerevisiae deletion strains, locus YEL061C, strain CIN8, active compounds read low 1.01 | S. cerevisiae deletion strains, locus YER015W, strain faa2, active compounds read low 1.02 | S. cerevisiae deletion strains, locus YER016W, strain bim1, active compounds read low 1.01 | S. cerevisiae deletion strains, locus YER110C, active compounds read low 1.02 | S. cerevisiae deletion strains, locus YER111C, strain swi4, active compounds read low 1 | S. cerevisiae deletion strains, locus YER155C, strain BEM2 (second series), active compounds read low 1.04 | S. cerevisiae deletion strains, locus YER155C, strain BEM2, active compounds read low 0.989 | S. cerevisiae deletion strains, locus YER167W, strain BCK2, active compounds read low 1.01 | S. cerevisiae deletion strains, locus YFR010W, strain ubp6, active compounds read low 1.01 | S. cerevisiae deletion strains, locus YGL078C, strain dbp3, active compounds read low 1.01 | S. cerevisiae deletion strains, locus YGL086W, strain mad1, active compounds read low 1.02 | S. cerevisiae deletion strains, locus YGL167C, strain pmr1, active compounds read low 1.01 | S. cerevisiae deletion strains, locus YGL173C, strain kem1, active compounds read low 1.01 | S. cerevisiae deletion strains, locus YGL227W, strain vid30, active compounds read low 1.01 | S. cerevisiae deletion strains, locus YGL240W, strain doc1, active compounds read low 0.996 | S. cerevisiae deletion strains, locus YGL248W, strain PDE1, active compounds read low 1.01 | S. cerevisiae deletion strains, locus YGL253W, strain hxk2, active compounds read low 1 | S. cerevisiae deletion strains, locus YGR135W, strain pre9, active compounds read low 1.01 | S. cerevisiae deletion strains, locus YGR252W, strain gcn5, active compounds read low 0.999 | S. cerevisiae deletion strains, locus YHR013C, strain ard1, active compounds read low 1.02 | S. cerevisiae deletion strains, locus YHR027C, strain rpn1, active compounds read low 1 | S. cerevisiae deletion strains, locus YHR030C, strain SLT2, active compounds read low 1 | S. cerevisiae deletion strains, locus YHR079C, strain IRE1 (second series), active compounds read low 1.01 | S. cerevisiae deletion strains, locus YHR094C, strain hxt1, active compounds read low 1.02 | S. cerevisiae deletion strains, locus YHR129C, strain ARP1, active compounds read low 1.01 | S. cerevisiae deletion strains, locus YHR142W, strain chs7, active compounds read low 1.02 | S. cerevisiae deletion strains, locus YHR200W, strain rpn10, active compounds read low 1.02 | S. cerevisiae deletion strains, locus YIL066C, strain RNR3, active compounds read low 1.01 | S. cerevisiae deletion strains, locus YIL073C, strain SPO22, active compounds read low 1.06 | S. cerevisiae deletion strains, locus YIL125W, strain kgd1, active compounds read low 1.02 | S. cerevisiae deletion strains, locus YIR030C, strain dcg1, active compounds read low 1.02 | S. cerevisiae deletion strains, locus YJL092W, strain hpr5, active compounds read low 1.01 | S. cerevisiae deletion strains, locus YJL095W, strain BCK1 (second series), active compounds read low 1.01 | S. cerevisiae deletion strains, locus YJL095W, strain BCK1, active compounds read low 1.04 | S. cerevisiae deletion strains, locus YJL115W, strain asf1, active compounds read low 1.01 | S. cerevisiae deletion strains, locus YJL129C, strain trk1, active compounds read low 1.02 | S. cerevisiae deletion strains, locus YJL134W, strain LCB3, active compounds read low 0.994 | S. cerevisiae deletion strains, locus YJL154C, strain vps35, active compounds read low 1.02 | S. cerevisiae deletion strains, locus YJL164C, strain tpk1, active compounds read low 1.01 | S. cerevisiae deletion strains, locus YJL166W, strain qcr8, active compounds read low 1.01 | S. cerevisiae deletion strains, locus YJL168C, strain set2, active compounds read low 1.01 | S. cerevisiae deletion strains, locus YJL187C, strain SWE1 (second series), active compounds read low 1.03 | S. cerevisiae deletion strains, locus YJL187C, strain SWE1, active compounds read low 1 | S. cerevisiae deletion strains, locus YJR043C, strain POL32, active compounds read low 1 | S. cerevisiae deletion strains, locus YKL009W, strain mrt4, active compounds read low 1.03 | S. cerevisiae deletion strains, locus YKL068W, active compounds read low 1.01 | S. cerevisiae deletion strains, locus YKL085W, strain MDH1 (second series), active compounds read low 1 | S. cerevisiae deletion strains, locus YKL085W, strain MDH1, active compounds read low 1 | S. cerevisiae deletion strains, locus YKL160W, strain elf1, active compounds read low 1.02 | S. cerevisiae deletion strains, locus YKL190W, strain CNB1, active compounds read low 0.989 | S. cerevisiae deletion strains, locus YKR001C, strain vps1, active compounds read low 1.02 | S. cerevisiae deletion strains, locus YKR026C, strain gcn3, active compounds read low 1.01 | S. cerevisiae deletion strains, locus YKR091W, strain srl3, active compounds read low 1.02 | S. cerevisiae deletion strains, locus YLL001W, strain dnm1, active compounds read low 1.01 | S. cerevisiae deletion strains, locus YLL026W, active compounds read low 1 | S. cerevisiae deletion strains, locus YLL041C, strain sdh2, active compounds read low 1.01 | S. cerevisiae deletion strains, locus YLR027C, strain aat2, active compounds read low 1.01 | S. cerevisiae deletion strains, locus YLR039C, strain RIC1, active compounds read low 1.04 | S. cerevisiae deletion strains, locus YLR058C, strain SHM2, active compounds read low 1.02 | S. cerevisiae deletion strains, locus YLR102C, strain apc9, active compounds read low 1.02 | S. cerevisiae deletion strains, locus YLR221C, strain rsa3, active compounds read low 1.02 | S. cerevisiae deletion strains, locus YLR258W, strain gsy2, active compounds read low 1.03 | S. cerevisiae deletion strains, locus YLR262C, strain YPT6 (second series), active compounds read low 1.01 | S. cerevisiae deletion strains, locus YLR262C, strain YPT6, active compounds read low 1.12 | S. cerevisiae deletion strains, locus YLR268W, strain sec22, active compounds read low 1.04 | S. cerevisiae deletion strains, locus YLR320W, strain mms22, active compounds read low 1.02 | S. cerevisiae deletion strains, locus YLR330W, strain CHS5, active compounds read low 1 | S. cerevisiae deletion strains, locus YLR342W, strain FKS1 (second series), active compounds read low 0.993 | S. cerevisiae deletion strains, locus YLR342W, strain FKS1, active compounds read low 1.02 | S. cerevisiae deletion strains, locus YLR357W, strain rsc2, active compounds read low 0.995 | S. cerevisiae deletion strains, locus YLR370C, strain arc18, active compounds read low 1.02 | S. cerevisiae deletion strains, locus YLR371W, strain rom2, active compounds read low 1.02 | S. cerevisiae deletion strains, locus YLR384C, strain iki3, active compounds read low 1.02 | S. cerevisiae deletion strains, locus YLR418C, strain cdc73, active compounds read low 1.02 | S. cerevisiae deletion strains, locus YML016C, strain PPZ1, active compounds read low 1.01 | S. cerevisiae deletion strains, locus YML032C, strain rad52, active compounds read low 1.01 | S. cerevisiae deletion strains, locus YML120C, strain ndi1, active compounds read low 1.01 | S. cerevisiae deletion strains, locus YML124C, strain tub3, active compounds read low 1.01 | S. cerevisiae deletion strains, locus YMR058W, strain fet3, active compounds read low 1.01 | S. cerevisiae deletion strains, locus YMR078C, strain ctf18, active compounds read low 1.03 | S. cerevisiae deletion strains, locus YMR125W, strain sto1, active compounds read low 1.01 | S. cerevisiae deletion strains, locus YMR129W, active compounds read low 1.01 | S. cerevisiae deletion strains, locus YMR205C, strain PFK2, active compounds read low 1.02 | S. cerevisiae deletion strains, locus YMR223W, strain ubp8, active compounds read low 1.02 | S. cerevisiae deletion strains, locus YMR231W, strain pep5, active compounds read low 1 | S. cerevisiae deletion strains, locus YMR307W, strain GAS1, active compounds read low 1.01 | S. cerevisiae deletion strains, locus YNL067W, strain RPL9B, active compounds read low 1.03 | S. cerevisiae deletion strains, locus YNL071W, strain lat1, active compounds read low 1.02 | S. cerevisiae deletion strains, locus YNL128W, strain TEP1, active compounds read low 1.03 | S. cerevisiae deletion strains, locus YNL153C, strain GIM3, active compounds read low 1.01 | S. cerevisiae deletion strains, locus YNL209W, strain ssb2, active compounds read low 1.01 | S. cerevisiae deletion strains, locus YNL233W, strain BNI4, active compounds read low 1.03 | S. cerevisiae deletion strains, locus YNL248C, strain rpa49, active compounds read low 0.998 | S. cerevisiae deletion strains, locus YNL250W, strain rad50, active compounds read low 1.05 | S. cerevisiae deletion strains, locus YNL271C, strain bni1, active compounds read low 1.03 | S. cerevisiae deletion strains, locus YNL298W, strain CLA4, active compounds read low 1.01 | S. cerevisiae deletion strains, locus YNL307C, strain MCK1, active compounds read low 1.04 | S. cerevisiae deletion strains, locus YNL322C, strain KRE1 (second series), active compounds read low 1 | S. cerevisiae deletion strains, locus YNL322C, strain KRE1, active compounds read low 1 | S. cerevisiae deletion strains, locus YNR049C, strain mso1, active compounds read low 1.03 | S. cerevisiae deletion strains, locus YNR052C, strain pop2, active compounds read low 1.02 | S. cerevisiae deletion strains, locus YOL012C, strain htz1 1.55 | S. cerevisiae deletion strains, locus YOL147C, strain pex11, active compounds read low 1.02 | S. cerevisiae deletion strains, locus YOR001W, strain rrp6, active compounds read low 1.02 | S. cerevisiae deletion strains, locus YOR061W, strain CKA2, active compounds read low 1.01 | S. cerevisiae deletion strains, locus YOR069W, strain VPS5, active compounds read low 1.01 | S. cerevisiae deletion strains, locus YOR070C, strain gyp1, active compounds read low 1.03 | S. cerevisiae deletion strains, locus YOR080W, strain dia2, active compounds read low 1 | S. cerevisiae deletion strains, locus YOR083W, strain WHI5, active compounds read low 1.02 | S. cerevisiae deletion strains, locus YOR106W, strain vam3, active compounds read low 1.02 | S. cerevisiae deletion strains, locus YOR136W, strain idh2, active compounds read low 1.03 | S. cerevisiae deletion strains, locus YOR144C, strain elg1, active compounds read low 1 | S. cerevisiae deletion strains, locus YOR184W, strain ser1, active compounds read low 1.01 | S. cerevisiae deletion strains, locus YOR265W, strain rbl2, active compounds read low 1 | S. cerevisiae deletion strains, locus YOR270C, strain vph1, active compounds read low 1.05 | S. cerevisiae deletion strains, locus YOR290C, strain snf2, active compounds read low 1.01 | S. cerevisiae deletion strains, locus YOR316C, strain cot1, active compounds read low 1.02 | S. cerevisiae deletion strains, locus YPL051W, strain arl3, active compounds read low 1 | S. cerevisiae deletion strains, locus YPL055C, strain LGE1, active compounds read low 1.03 | S. cerevisiae deletion strains, locus YPL078C, strain atp4, active compounds read low 1.01 | S. cerevisiae deletion strains, locus YPL106C, strain sse1, active compounds read low 0.997 | S. cerevisiae deletion strains, locus YPL240C, strain hsp82, active compounds read low 0.998 | S. cerevisiae deletion strains, locus YPR119W, strain clb2, active compounds read low 1.02 | S. cerevisiae deletion strains, locus YPR141C, strain kar3, active compounds read low 1.02 | S. cerevisiae deletion strains, locus YPR163C, strain tif3, active compounds read low 1.02 | S. cerevisiae deletion strains, locus YPR167C, strain met16, active compounds read low 1.02 | S. cerevisiae deletion strains, strain wtn01, active compounds read low 1.02 | S. cerevisiae strains, strain wild type, active compounds read low 1.01
